Potency and activity change, negative = cytotoxicity data for 16 molecules are collected here from PubChem BioAssay (NCATS).

Results filed as inconclusive are left out. Unmarked numbers belong to inactive results. Activity calls are given as the source filed them. Calls follow the shape of the dose curve; as a rule, active = well fitted cell-killing curve with a large enough effect; inconclusive = small, poorly fitted or top-dose-only effect, or effect the other way; inactive = flat fitted curve, though single readings scatter.

What all share (experiment): Primary qHTS to identify gynecologic anti-cancer compounds using libraries of approved drugs and bioactive compounds (AID 1345084); also: nearly all actives have a fitted effect of over 55% in size
(In qHTS, concentration-response curves come from the screen itself.)

The test system of one assay is C33A. The following applies: Gynecologic cancer cell panel viability, ATPlite luminescence, 48 h; series mostly up to 57.5 µM. The essentials:
(§1)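 ATP-based viability (ATPlite), 1,000 cells/well, 16 h pre-incubation, 48 h compound at 37 C, 5% CO2, 15 min RT before read.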
Background: Cellular ATP, detected with luciferase, serves as a proxy for viable cell number.

The next assay has as its system CAOV3. The settings on record: Gynecologic cancer cell panel viability, ATPlite luminescence, 48 h; series mostly up to 57.5 µM. In short, it runs like this: as §1
The next assay concerns CASKI. The following applies: Gynecologic cancer cell panel viability, ATPlite luminescence, 48 h; series mostly up to 57.5 µM. The essentials:
as §1

Another assay concerns HeLa. The following applies: Gynecologic cancer cell panel viability, ATPlite luminescence, 48 h; series mostly up to 57.5 µM. In short, it runs like this: as §1
In the next assay the test system is Hek293T. The settings on record: Gynecologic cancer cell panel viability, ATPlite luminescence, 48 h, control line for the selectivity index; series mostly up to 57.5 µM. In short, it runs like this: as §1
The next assay has as its system JEG-3. The settings on record: Gynecologic cancer cell panel viability, ATPlite luminescence, 48 h; series mostly up to 57.5 µM. In short, it runs like this:
as §1

The next assay deals with OV90. The following applies: Gynecologic cancer cell panel viability, ATPlite luminescence, 48 h; series mostly up to 57.5 µM. In short, it runs like this:
as §1

A further assay relates to SKOV3. The settings on record: Gynecologic cancer cell panel viability, ATPlite luminescence, 48 h; series mostly up to 57.5 µM. In short, it runs like this: as §1
Another assay deals with Tov-21-G. The following applies: Gynecologic cancer cell panel viability, ATPlite luminescence, 48 h; series mostly up to 57.5 µM. In short, it runs like this: as §1
For the next assay, the system named is Tov112D. The following applies: Gynecologic cancer cell panel viability, ATPlite luminescence, 48 h; series mostly up to 57.5 µM. In short, it runs like this: as §1
The subject of the next assay is Es-2. The settings on record: Gynecologic cancer cell panel viability, ATPlite luminescence, 48 h; series mostly up to 57.5 µM. In short, it runs like this:
as §1

A further assay relates to PA-1. The settings on record: Gynecologic cancer cell panel viability, ATPlite luminescence, 48 h; series mostly up to 57.5 µM. The essentials: as §1
% is scaled to controls: 0 for no effect and ±100 for the full control effect; potency is read from the fitted curve at half-maximal effect.

For `Nc1ncnc2c1c(-c1ccc(Cl)cc1)nn2-c1cccc(-c2cnnn2Cc2cccc(-c3ccccc3)c2)c1`, the Potency result with C33A, with CAOV3, with CASKI, in the assay on HeLa, in the assay with Hek293T and in the assay with JEG-3 was “inactive” each time. Further, the Potency result in the assay on OV90, with SKOV3, with Tov-21-G and in the assay on Tov112D was “inactive” throughout.

As for `CC[C@@H](C)[C@@H]1OC2(C=C[C@H]1C)C[C@@H]1C[C@H](C/C=C(\C)[C@H](O[C@H]3C[C@H](OC)[C@H](O[C@H]4C[C@H](OC)[C@H](NC(C)=O)[C@H](C)O4)[C@H](C)O3)[C@H](C)/C=C/C=C3\CO[C@H]4[C@H](O)C(C)=C[C@@H](C(=O)O1)[C@@]34O)O2` (some centres undefined), the Potency result in the assay with C33A, in the assay on CAOV3, in the assay with CASKI, in the assay on Es-2, with OV90 and in the assay on Tov-21-G was “inactive” in each case. For the same molecule, the Potency result in the assay on Tov112D was “inactive”.

In the case of `O=C(Nc1nc2ccc([N+](=O)[O-])cc2s1)C1CCCCC1`, the Potency result with C33A, in the assay on CAOV3, in the assay on CASKI, with HeLa, in the assay on Hek293T and in the assay on JEG-3 was “inactive” in each case. Moreover, the Potency entry in the assay with OV90, in the assay with PA-1, in the assay on Tov-21-G and in the assay with Tov112D was “inactive” throughout.

Consider `C=C(C)C(=O)OC1CC(CO)CCC/C(CO)=C/C2OC(=O)C(=C)C21` (centres undefined), for which the Potency entry in the assay on C33A, with CAOV3, in the assay with CASKI, with HeLa, in the assay with JEG-3 and in the assay on OV90 was “inactive” each time. In addition, the Potency result with SKOV3 and with Tov112D was “inactive” throughout.

For `CCc1cnc(N2CCC(c3nc(COc4ccc(-n5cnnn5)cc4)cs3)CC2)nc1`, the Potency entry in the assay with C33A, in the assay with CAOV3, with CASKI, with HeLa, with JEG-3 and with OV90 was “inactive” each time. The Potency result in the assay with PA-1, in the assay on Tov-21-G and in the assay on Tov112D was “inactive” throughout.

Regarding `C=C1C(=O)O[C@@H]2/C=C(\C)CC/C=C(/C=O)[C@H](OC)[C@@H](OC(=O)C(C)C)[C@@H]12`, the Potency result in the assay on C33A, in the assay on CAOV3, in the assay on CASKI, in the assay on HeLa, with JEG-3 and with PA-1 was “inactive” throughout. In addition, the Potency result with SKOV3 and in the assay with Tov112D was “inactive” in each case.

`O=C(Nc1ccc2[nH]nc(-c3ccncc3)c2c1)[C@@H]1CCN(CC(=O)N2CCN(c3ccc(-c4ncccn4)cc3)CC2)C1`: the Potency result in the assay with C33A, in the assay with CAOV3, in the assay on CASKI, in the assay on Hek293T, in the assay with JEG-3 and in the assay with PA-1 was “inactive” in each case. Also, the Potency result in the assay on SKOV3 and in the assay on Tov112D was “inactive” each time.

Turning to `C=C(C)Cn1c(SCC(=O)c2cccs2)nc2sc3c(c2c1=O)CCCC3`, the Potency entry with C33A, in the assay on CAOV3, with CASKI, with Es-2, with OV90 and in the assay with SKOV3 was “inactive” throughout. The Potency entry in the assay with Tov112D was “inactive”.

As for `O=C(NCCN1CCOCC1)c1cc2c(Oc3ccc(NC(=O)C4(C(=O)Nc5ccc(F)cc5)CC4)cc3)ccnc2[nH]1`, the Potency result in the assay with C33A, in the assay on CAOV3, in the assay with CASKI, in the assay with HeLa, with Hek293T and with JEG-3 was “inactive” each time. Moreover, the Potency entry in the assay with PA-1, in the assay on SKOV3, in the assay on Tov-21-G and with Tov112D was “inactive” throughout.

For `CC[C@H](C(=O)Nc1ccccc1N1CCCC1)c1ccccc1`, the Potency result in the assay on C33A, in the assay on CAOV3, in the assay on CASKI, with Hek293T, in the assay on JEG-3 and in the assay with OV90 was “inactive” in each case. Further, the Potency entry with PA-1, in the assay with Tov-21-G and with Tov112D was “inactive” in each case.

Consider `CC#C[C@@H](CC(=O)O)c1ccc(OCc2cccc(-c3ccc(C(F)(F)F)cc3)c2)cc1`, for which the Potency result in the assay on C33A, in the assay with CAOV3, in the assay on CASKI, in the assay with Hek293T, with JEG-3 and in the assay with OV90 was “inactive” each time. Further, the Potency result in the assay on SKOV3, with Tov-21-G and with Tov112D was “inactive” throughout.

As to `C=C1C(=O)O[C@@H]2C[C@H](C)[C@@H]3CC(=O)[C@H](O)[C@@]3(C)C[C@H]12`, the Potency result in the assay with C33A, in the assay on CAOV3, in the assay on CASKI, in the assay with HeLa, in the assay on Hek293T and in the assay with JEG-3 was “inactive” each time. Besides, the Potency entry in the assay with OV90, with SKOV3 and in the assay with Tov112D was “inactive” in each case. Also, in the assay on PA-1, the Potency is 25.1 µM (active).

With `C/C=C(\C)C(=O)O[C@H]1C=CC(=O)O[C@H]1/C=C/[C@@H](O)[C@H](C)O`, the Potency entry in the assay on C33A, in the assay with CAOV3, in the assay with CASKI, in the assay on HeLa, with OV90 and with SKOV3 was “inactive” throughout. Also, the Potency entry in the assay with Tov112D is “inactive”.

Consider `Cc1cc(C)c(-n2cc(C)c3c(Cl)nc(C)nc32)c(C)c1`, for which the Potency entry in the assay with C33A, in the assay with CASKI, in the assay on Es-2, with HeLa, in the assay on Hek293T and in the assay with JEG-3 was “inactive” in each case. Also, the Potency result in the assay with OV90, in the assay with PA-1, with SKOV3, in the assay on Tov-21-G and in the assay with Tov112D was “inactive” each time.

Consider `O=C(Nc1ccc(-n2nc(C(F)(F)F)cc2C(F)(F)F)cc1)c1ccncc1F`, for which the Potency result in the assay on C33A, with CASKI, in the assay with Es-2, in the assay with HeLa, in the assay on Hek293T and with JEG-3 was “inactive” in each case. In addition, the Potency entry in the assay with OV90, in the assay on SKOV3, with Tov-21-G and in the assay on Tov112D was “inactive” in each case.

As to `CC(=O)OC1CC(C)(C(=O)O)CC2C3=CC(=O)C4C5(C)CCC(OC6OC(C(=O)O)C(O)C(O)C6OC6OC(C(=O)O)C(O)C(O)C6O)C(C)(C)C5CCC4(C)C3(C)CCC12C` (centres undefined), the activity change, negative = cytotoxicity in the assay on C33A was 10.4% [at 11.6 µM]; in the assay with CASKI, 12.9% [at 11.6 µM]; in the assay with Es-2, 12.5% [at 11.6 µM]; with HeLa it was 14.8% [at 11.6 µM]; in the assay with Hek293T, 7.86% [at 11.6 µM]; in the assay with JEG-3, 5.64% [at 11.6 µM]. Further, the activity change, negative = cytotoxicity in the assay with OV90 was 2.42% [at 11.6 µM]; in the assay on PA-1, 22.8% [at 11.6 µM]; in the assay on SKOV3 it was 0% [at 11.6 µM]; in the assay with Tov-21-G, -2.43% [at 11.6 µM]; in the assay on Tov112D, -0.209% [at 11.6 µM].
